“And” between values parts separate entries of the source, which are not always exact repeats. Identical values can stand only once. The panel holds about 83,000 compounds, 20% with a hit somewhere; the sample as a whole holds those more often.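 Cells were grown in 96-well plates and exposed to the test compound at a single concentration for 48 hours; results are reported as percent growth, with values below 10 considered active.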 The source made the active and inactive calls. Where a SMILES comes first, the peptide text is derived from it.

We go through eight molecules from PubChem BioAssay (NCI).

Test systems include SR leukemia; OVCAR-8 ovarian; OVCAR-5 ovarian; OVCAR-4 ovarian; SK-OV-3 ovarian; IGROV1 ovarian; OVCAR-3 ovarian; HS 578T breast; NCI/ADR-RES ovarian; T-47D breast; BT-549 breast; MDA-MB-435 melanoma; SW-620 colon; MCF7 breast; HCT-116 colon; HCC-2998 colon; KM12 colon; RPMI-8226 leukemia.
Holding throughout (test): NCI-60 one-dose screen, 48 h (100 = growth as untreated, 0 = no growth, -100 = all killed)
Holding throughout (details): 10 µM unless noted

Regarding `Cn1cnc([N+](=O)[O-])c1Sc1ncn[nH]1`, the growth with SR leukemia is 126% (inactive); with OVCAR-8 ovarian, 73.8% (inactive); with OVCAR-5 ovarian, 116% (inactive); in the test with OVCAR-4 ovarian it was 95.5% (inactive); in the test on SK-OV-3 ovarian, 115% (inactive); in the test with IGROV1 ovarian, 105% (inactive). The growth in the test with OVCAR-3 ovarian was 119% (inactive); in the test on HS 578T breast it was 119% (inactive); with NCI/ADR-RES ovarian, 119% (inactive); with T-47D breast it was 94.2% (inactive); in the test with BT-549 breast, 101% (inactive); in the test on MDA-MB-435 melanoma, 101% (inactive). The values for the growth with SW-620 colon, in the test on MCF7 breast and in the test with HCT-116 colon were 106% (inactive), 102% (inactive) and 101% (inactive), respectively.
In the case of `CN(C)c1ccc(/C=C\C(=O)c2ccccc2)cc1`, the growth with SR leukemia was 3.11% (active) and 59.4% (inactive) and 24.9% (inactive); with OVCAR-8 ovarian, 102% (inactive) and 93.9% (inactive) and 92.6% (inactive); in the test on OVCAR-5 ovarian, 106% (inactive) and 110% (inactive) and 99% (inactive); in the test on OVCAR-4 ovarian it was 105% (inactive) and 109% (inactive) and 104% (inactive); in the test with SK-OV-3 ovarian it was 92.3% (inactive) and 104% (inactive); in the test on IGROV1 ovarian it was 80.5% (inactive) and 91.3% (inactive) and 80.3% (inactive). Besides, the growth with OVCAR-3 ovarian is 81.4% (inactive) and 76.2% (inactive) and 78.5% (inactive); with HS 578T breast, 104% (inactive) and 99.6% (inactive) and 103% (inactive); in the test with NCI/ADR-RES ovarian, 88.2% (inactive) and 85.5% (inactive) and 93.1% (inactive); in the test with T-47D breast, 85.2% (inactive) and 89.3% (inactive); in the test on BT-549 breast, 76.5% (inactive) and 77.6% (inactive) and 73.7% (inactive); with MDA-MB-435 melanoma it was 85.3% (inactive) and 38% (inactive) and 25.1% (inactive). Moreover, the growth is 64.2% (inactive) and 61.3% (inactive) and 66.4% (inactive) in the test with SW-620 colon; 50.2% (inactive) and 39.2% (inactive) and 45% (inactive) in the test with MCF7 breast; 75.9% (inactive) and 94.2% (inactive) and 59.2% (inactive) in the test on HCT-116 colon; 97.1% (inactive) and 88.3% (inactive) and 100% (inactive) in the test on HCC-2998 colon.
Take `Fc1ccc([I+]c2ccc(F)cc2)cc1`: the growth with SR leukemia was 38.6% (inactive); with OVCAR-8 ovarian, 46.1% (inactive); with OVCAR-5 ovarian it was 92.9% (inactive); in the test with OVCAR-4 ovarian, 52.1% (inactive); in the test with IGROV1 ovarian, 62.4% (inactive); in the test on OVCAR-3 ovarian it was 64.9% (inactive). The growth in the test with NCI/ADR-RES ovarian is 98.8% (inactive); in the test on BT-549 breast, 67% (inactive); in the test with MDA-MB-435 melanoma, 75% (inactive); in the test with SW-620 colon, 55.9% (inactive); with MCF7 breast, 48.2% (inactive); with HCT-116 colon it was 32.9% (inactive). Besides, the growth with HCC-2998 colon was 71.7% (inactive).
As for `CCCCCCCCCCNC(=O)CI`, the growth was -40.9% (active) with SR leukemia; 0.969% (active) in the test with OVCAR-8 ovarian; 95.8% (inactive) with OVCAR-5 ovarian; -44.1% (active) in the test with OVCAR-4 ovarian; -67.4% (active) with IGROV1 ovarian; -70.3% (active) in the test with OVCAR-3 ovarian. Moreover, the growth is 91.3% (inactive) in the test on HS 578T breast; 2.88% (active) with NCI/ADR-RES ovarian; -21.1% (active) in the test with T-47D breast; -87% (active) in the test on BT-549 breast; 9.57% (active) in the test with MDA-MB-435 melanoma; -33.9% (active) in the test on SW-620 colon. Further, the growth with MCF7 breast is 10.7% (inactive); in the test on HCT-116 colon it was -28.3% (active); in the test with KM12 colon it was 55.3% (inactive).
With `O=C1OC(c2ccccc2)=N/C1=C\c1ccccc1`, the growth in the test on SR leukemia is 108% (inactive); with OVCAR-8 ovarian, 100% (inactive); in the test on OVCAR-5 ovarian it was 105% (inactive); in the test on OVCAR-4 ovarian, 113% (inactive); with IGROV1 ovarian it was 99.1% (inactive); with OVCAR-3 ovarian it was 111% (inactive). The growth in the test on NCI/ADR-RES ovarian is 99.7% (inactive); in the test on T-47D breast it was 96.4% (inactive); in the test with BT-549 breast, 96.3% (inactive); in the test with MDA-MB-435 melanoma, 109% (inactive); with SW-620 colon it was 101% (inactive); in the test on MCF7 breast, 98.4% (inactive). Besides, the growth with HCT-116 colon is 102% (inactive); in the test with HCC-2998 colon, 96.6% (inactive); with KM12 colon, 108% (inactive).
As for `Cc1cc(-c2cc(C)c(O)c(C)c2)cc(C)c1O`, the growth is 79.4% (inactive) in the test with RPMI-8226 leukemia; 95% (inactive) with OVCAR-8 ovarian; 95.6% (inactive) with OVCAR-5 ovarian; 100% (inactive) in the test on IGROV1 ovarian; 97.2% (inactive) with OVCAR-3 ovarian; 76% (inactive) in the test with NCI/ADR-RES ovarian. The growth was 93.7% (inactive) with T-47D breast; 65.7% (inactive) in the test on BT-549 breast; 8.38% (active) in the test with MDA-MB-435 melanoma; 77.4% (inactive) in the test on SW-620 colon; 91.6% (inactive) in the test with MCF7 breast; 83.7% (inactive) with HCT-116 colon. In the test with HCC-2998 colon, the growth is 92.3% (inactive).
Regarding `Brc1ccc(SSc2ccc(Br)cc2)cc1`, the growth in the test on SR leukemia was 57.8% (inactive); in the test on OVCAR-8 ovarian, 83.9% (inactive); in the test with OVCAR-5 ovarian, 90.8% (inactive); in the test on OVCAR-4 ovarian it was 91.2% (inactive); in the test on SK-OV-3 ovarian, 110% (inactive); with IGROV1 ovarian, 29.3% (inactive). Moreover, the growth with OVCAR-3 ovarian is 85.4% (inactive); with NCI/ADR-RES ovarian, 66.2% (inactive); with BT-549 breast, 29.4% (inactive); in the test on MDA-MB-435 melanoma it was 82.6% (inactive); in the test with SW-620 colon, 84.2% (inactive); in the test with MCF7 breast, 59.7% (inactive). The growth in the test with HCT-116 colon was 56.6% (inactive).
In the case of `NC(Cc1ccccc1)C(=O)NC(Cc1ccccc1)C(=O)O` (stereo not drawn) (H-Phe-Phe-OH; configuration not given here), the growth with SR leukemia is 97.4% (inactive) and 102% (inactive); in the test on OVCAR-8 ovarian, 101% (inactive) and 99.7% (inactive); with OVCAR-5 ovarian, 99% (inactive) and 95.1% (inactive); with OVCAR-4 ovarian, 102% (inactive) and 100% (inactive); in the test on IGROV1 ovarian, 99.7% (inactive) and 103% (inactive); in the test on OVCAR-3 ovarian, 108% (inactive) and 111% (inactive). For the same molecule, the growth is 105% (inactive) and 107% (inactive) in the test with NCI/ADR-RES ovarian; 89.3% (inactive) and 91.7% (inactive) with T-47D breast; 108% (inactive) and 106% (inactive) in the test on BT-549 breast; 109% (inactive) and 99.7% (inactive) in the test with MDA-MB-435 melanoma; 102% (inactive) and 108% (inactive) with SW-620 colon; 98.9% (inactive) and 94.3% (inactive) in the test with MCF7 breast. The growth with HCT-116 colon is 103% (inactive) and 100% (inactive); with HCC-2998 colon, 112% (inactive); in the test with KM12 colon it was 105% (inactive) and 107% (inactive).
